# Data as given in PubChem BioAssay (NCI).
# About 83,000 compounds went through this panel and 20% of them were active in at least one assay; those are over-represented in the sample as a whole.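 The test compound was applied at a single concentration to cells in 96-well plates for 48 hours, and percent growth was recorded.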 A number with no mark means an inactive call. The source made the active and inactive calls. Rule for the calls: active = growth percent below 10; inactive = the rest.
# How the values were obtained:
# Assay in all cases: NCI-60 one-dose screen, 48 h (100 = growth as untreated, 0 = no growth, -100 = all killed)
# Conditions in all cases: 10 µM unless noted
# NCI-H23 lung = tested on: NCI-H23 lung
# NCI-H226 lung = tested on: NCI-H226 lung
# NCI-H322M lung = tested on: NCI-H322M lung
# HOP-62 NSCLC = tested on: HOP-62 NSCLC
# NCI-H460 lung = tested on: NCI-H460 lung
# HOP-92 NSCLC = tested on: HOP-92 NSCLC
# NCI-H522 lung = tested on: NCI-H522 lung
# A549/ATCC NSCLC = tested on: A549/ATCC NSCLC
# 786-0 renal = tested on: 786-0 renal
# COLO 205 colon = tested on: COLO 205 colon
# DU-145 prostate = tested on: DU-145 prostate
# K-562 leukemia = tested on: K-562 leukemia
# MALME-3M melanoma = tested on: MALME-3M melanoma
# MDA-MB-231 breast = tested on: MDA-MB-231 breast
# RXF 393 renal = tested on: RXF 393 renal
# SF-268 CNS = tested on: SF-268 CNS
# SF-295 CNS = tested on: SF-295 CNS
# SF-539 CNS = tested on: SF-539 CNS
# M14 melanoma = tested on: M14 melanoma
SMILES,growth (NCI-H23 lung),growth (NCI-H226 lung),growth (NCI-H322M lung),growth (HOP-62 NSCLC),growth (NCI-H460 lung),growth (HOP-92 NSCLC),growth (NCI-H522 lung),growth (A549/ATCC NSCLC),growth (786-0 renal),growth (COLO 205 colon),growth (DU-145 prostate),growth (K-562 leukemia),growth (MALME-3M melanoma),growth (MDA-MB-231 breast),growth (RXF 393 renal),growth (SF-268 CNS),growth (SF-295 CNS),growth (SF-539 CNS),growth (M14 melanoma)
COc1ccc(/C=C/C(=O)OCC(=O)NNC(=O)c2ccccc2)cc1OC,106%,103%,117%,84.1%,110%,79.3%,104%,99.2%,99.8%,118%,101%,90.2%,105%,94.8%,97.1%,108%,89.6%,91%,107%
O=C(Nc1cccc(Cl)c1)c1cc([N+](=O)[O-])ccc1O,25.8%,68.2%,43.9%,44.2%,54%,8.95% (active),-2.45% (active),66.9%,63.8%,76.7%,73.2%,27.7%,22%,38%,46.2%,65%,58.8%,32.2%,54.9%
CCCCCCCCCCC/C=C\C[C@H](O)C/C=C1/C(=O)C=C[C@@H]1C/C=C\CCCC(=O)OC,-25.2% (active),-45.9% (active),69.8%,-16.1% (active),-31.4% (active),-13.6% (active),-41.9% (active),15.6%,-3.32% (active),-45.9% (active),13.3%,2.5% (active),-2.61% (active),-18.2% (active),-72.8% (active),7.18% (active),-16% (active),-46.2% (active),-31.9% (active)
CCSc1nnc(NC(=O)COc2ccc(Cl)cc2C)s1,105%,101%,120%,100%,112%,83.2%,94.4%,104%,94.7%,93.9%,106%,103%,106%,111%,89.3%,110%,94.2%,103%,105%
CC1(C)OC2COC3(C(=O)O)OC(C)(C)OC3C2O1 (configuration not stated),97.8%,99.9%,98.6%,91.2%,103%,98.3%,90.2%,95.5%,104%,98.8%,108%,101%,109%,88.3%,111%,95.9%,103%,101%,99.9%
C=C1C(=O)O[C@H]2[C@H]1CC/C(COC(=O)NCc1cc(OC)c(OC)c(OC)c1)=C\CC[C@@]1(C)O[C@@H]21,86.8%,76.2%,99.5%,80.4%,94%,72.4%,-42.6% (active),88.1%,40.3%,17.6%,43.3%,16.3%,101%,56.5%,60.4%,68.5%,99.4%,65.1%,49.9%
COC(=O)CCCCCCN=Cc1c(O)c(O)c(C(C)C)c2cc(C)c(-c3c(C)cc4c(C(C)C)c(O)c(O)c(C=NCCCCCCC(=O)OC)c4c3O)c(O)c12,19.5%,77.3%,45.2%,24%,6.7% (active),7.71% (active),-6.49% (active),29.7%,29%,15.7%,30.6%,10.5%,68.5%,11.9%,36.2%,32.8%,7.26% (active),15.2%,27%
Nc1ccc(S(=O)(=O)c2ccc(Cl)cc2)cc1,97.9%,98%,91.4%,97.8%,96%,93.4%,89.7%,86.6%,99%,109%,104%,109%,85.7%,92.3%,113%,96.8%,98.2%,86%,96.1%
